In PubChem BioAssay (Tox21):
Records with an inconclusive call do not appear. Some compounds were tested as several samples or in several runs, with calls that do not always agree. Calls of active or inactive are those of the source. The call rests on the fitted dose curve.

assay: p53 small molecule agonists, cell-based qHTS assay with human liver microsomes: qHTS cell viability counter screen (AID 1963579); details: p53RE-bla HCT-116 viability, ATP luminescence, 16 h, HLM; series mostly up to 66 µM; activity change, negative = cytotoxicity: at the top concentration; further: nearly all actives have a fitted effect of over 45% in size
Excerpt: National Center for Advancing Translational Sciences [NCATS]
Division of Preclinical Innovation [DPI]
U.S. Environmental Protection Agency [EPA]
National Institutes of Environmental Health Sciences [NIEHS]
National Toxicology Program [NTP]
U.S. Food and Drug Administration [FDA]
p53, a tumor suppressor protein, is activated following cellular insult, including DNA damage and other cellular stresses. The activation of p53 regulates cell fate by inducing DNA repair, cell cycle arrest, apoptosis, or cellular senescence. The activation of p53, therefore, is a good indicator of DNA damage and other cellular stresses. […] The activation of the reporter gene under culture conditions can be detected by fluorescence intensity. This cell line was used to screen the Tox21 10K compound library in the condition of presence of human liver microsomes and to identify agonists that activate the p53 signaling pathway after in vitro metabolic activation (Ooka et al., Archive of Toxicology 96:1975-1987, 2022).
Tox21 Assay Protocol Summary:
The p53RE-bla cells were dispensed at 4,000cells/3ul/well in 1536-well black-clear bottom plates. After the assay plates were incubated at 37 C, 5% CO2 incubator for 5 hours, 23 nL of compounds dissolved in DMSO, positive controls or DMSO only was transferred to the assay plate. Following compound addition, 3 uL of human liver microsomes (XenoTech, Kansas City, KS) at final concentration of 0.5 mg/mL and 1uL of B-Nicotinamide adenine dinucleotide 2'-phosphate (NADPH) at final concentration of 0.5 mg/mL were transferred to the assay plate. The plates were incubated at 37 C for 16 hours. 1 uL of LiveBLAzer detection mixture was added to each well and the plates were incubated at room temperature in the dark for 2 h. Fluorescence intensity at 460 and 530 nm emission and 405 nm excitation were measured by an Envision plate reader. For cell viability readout that measures cytotoxicity, 4 ul/well of CellTiter-Glo reagent was added into the assay plates using a Flying Reagent Dispenser. After 30 min incubation at room temperature, the luminescence intensity in the plates was measured using a ViewLux plate reader.
On the % scale 0 is the no-effect control and ±100 the full control effect; potency means the concentration at half of the fitted maximal effect.

Row | SMILES | activity change, negative = cytotoxicity | Potency
1 | COc1cc(C(=O)N2CCCCCCC2)cc(OC)c1OC | -3.46% [at 30.3 µM] (inactive) | 
2 | Oc1cccc2ccccc12 |  | inactive
3 | CC(C)CCCCCCCCCCCCCCC(=O)O | -6.97% (inactive) | 
4 | CC(=O)Oc1cccc(O)c1 | -6.44% [at 30.3 µM] (inactive) | 
5 | Cc1ccc(N)cc1[N+](=O)[O-] | 1.44% (inactive) | 
6 | CCCCCCCCCCCCCCC(=O)O | 8.83% (inactive) | 
7 | CCCCCC(=O)O[C@]1(C(C)=O)CC[C@H]2[C@@H]3CCC4=CC(=O)CC[C@]4(C)[C@H]3CC[C@@]21C |  | 20.3 µM (active) and inactive
8 | CC(=O)Oc1ccccc1C(=O)Nc1ncc([N+](=O)[O-])s1 | -2.84% (inactive) | 
9 | COC(=O)c1cc(S(N)(=O)=O)ccc1OC | -0.843% [at 30.3 µM] (inactive) | 
10 | Cc1c(C)c2c(c(C)c1O)CCC(C)(COc1ccc(CC3SC(=O)NC3=O)cc1)O2 (stereo not given) | 5.1% [at 30.3 µM] (inactive) | 
11 | COC(=O)c1c(Cl)c(Cl)c(C(=O)OC)c(Cl)c1Cl |  | inactive
12 | CCCCC(CC)COCCC#N (stereo not given) | 1.32% (inactive) | 
13 | O=C(O)c1cc(O)c(O)c(O)c1 |  | inactive
14 | O=C1NC(c2ccccc2)(c2ccccc2)C(=O)N1COP(=O)(O)O | -1.7% [at 30.3 µM] (inactive) | 
15 | O=S(=O)(O)c1cccc2ccccc12 | 4.03% (inactive) | 
16 | Cl/C(=C\n1cncn1)c1ccc(Cl)cc1Cl | 0.799% [at 30.3 µM] (inactive) | 
17 | O=S(=O)(O)CCS |  | inactive
18 | O=C(O)CCC(=O)Nc1ccc(S(=O)(=O)Nc2nccs2)cc1 | -0.73% [at 30.3 µM] (inactive) | 
19 | O=c1[nH]c2ccccc2c(=O)n1CCCl | 10.2% [at 30.3 µM] (inactive) | 
20 | CCCCC(=O)N(C)C | -3.67% (inactive) | 

Row | SMILES | activity change, negative = cytotoxicity | Potency
21 | CCCC(O)C(O)CO (stereo not given) | -3.1% (inactive) | 
22 | CCCCCCCCS(=O)(=O)Cl | 4.74% (inactive) | 
23 | CSc1cnccn1 | -3.05% (inactive) | 
24 | O=C(O)CCCCCCCCCCC(=O)O |  | inactive
25 | CC(=O)/C=C/C1C(C)=CCC(C)C1(C)C (stereo not given) | 6.74% (inactive) | 
26 | CCCCCCCC(OC)OC | 7.82% [at 30.3 µM] (inactive) | 
27 | O=C1Nc2ccccc2C1(c1ccc(O)cc1)c1ccc(O)cc1 |  | inactive
28 | Cc1ccc(S(=O)(=O)NC(=O)NC2CCCCCCC2)cc1 | -9.32% [at 30.3 µM] (inactive) | 
29 | CN1CCOCC1 |  | inactive
30 | O=C(O)/C=C/c1ccc(Cn2ccnc2)cc1 | -6.76% [at 30.3 µM] (inactive) | 
31 | O=C(Cl)c1ccccc1[N+](=O)[O-] | 0.287% (inactive) | 
32 | CCN(CC)CCNC(=O)c1ccc(N)cc1 |  | inactive
33 | CN1N=C(C(N)=O)CCC1=O | 31.9% [at 30.3 µM] (inactive) | 
34 | CC/C=C\CCO | 1.38% (inactive) | 
35 | CCN(CC)c1ccc2c(C)cc(=O)oc2c1 |  | inactive
36 | C(=C\c1ccccc1)/c1ccccc1 | 2.22% (inactive) | 
37 | CC(C)[C@H]1CC[C@@H](C)CC1=O | 5.21% (inactive) | 
38 | Clc1nc2ccccc2s1 | -0.619% (inactive) | 
39 | CCCCCCOC(=O)C(C)CC (stereo not given) | -9.07% (inactive) | 
40 | C=CCCCCCCCCCCCCCCCC | -5.51% [at 5.99 µM] (inactive) | 
